The source of these data is PubChem BioAssay (NCI).

The panel holds about 79,000 compounds, 15% with a hit somewhere; the sample as a whole holds those more often. Unmarked numbers belong to inactive results. Calls of active or inactive are those of the source. No stated cut-off is given here; in the data, active means growth inhibition above about 70%; inactive means the rest.

The nature of assay [1]: NCI Yeast Anticancer Drug Screen. Data for the rad50 strain (AID 155).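 Further: 0% = growth of vehicle-only cultures of the same strain.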 The conditions noted are these: S. cerevisiae rad50 strain growth inhibition; at 50.0 µM; hits give high values. Summed up:
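Vehicle-treated cultures provide the reference for the growth inhibition reported for compound-exposed, repair-deficient yeast.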

Assay [2] in a line: NCI Yeast Anticancer Drug Screen. Data for the mec2-1 strain (AID 157). The conditions noted are these: S. cerevisiae mec2-1 strain, at 50.0 µM, hits give high values. Summed up: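 Using mec2-1 yeast: add compound, measure growth, express inhibition versus vehicle-treated cultures.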
Assay [3] can be described thus: NCI Yeast Anticancer Drug Screen. Data for the sgs1 mgt1 strain (AID 161).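 Further: 0% = growth of cultures given vehicle only.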 The following applies: S. cerevisiae sgs1 mgt1 strain, at 50.0 µM, hits give high values. Summed up: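 This yeast growth screen uses a strain with defined DNA-repair lesions; compound-treated growth is compared with vehicle-treated growth.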
The nature of assay [4]: NCI Yeast Anticancer Drug Screen. Data for the cln2 rad14 strain (AID 165).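 Further: 0% = growth equal to vehicle treated cultures.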 The conditions noted are these: S. cerevisiae cln2 rad14 strain, at 50.0 µM, hits give high values. The method, boiled down: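 Yeast strain cln2 rad14, bearing defects in cell cycle control and DNA repair, serves as the test system; values reflect growth inhibition compared with vehicle.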
Assay [5] in a line: NCI Yeast Anticancer Drug Screen. Data for the bub3 strain (AID 167). The conditions noted are these: S. cerevisiae bub3 mutant strain, at 50.0 µM, hits give high values. Summed up: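 Mutant yeast screening strain plus compound; vehicle-treated cultures serve as the 0% inhibition reference.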
Assay [6] can be described thus: NCI Yeast Anticancer Drug Screen. Data for the mlh1 rad18 strain (AID 175). The following applies: S. cerevisiae mlh1 rad18 strain growth inhibition; at 50.0 µM; hits give high values. The method, boiled down:
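Steps: expose repair-defective yeast to compound; measure growth; express inhibition against vehicle-treated controls.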

`COC(=O)Nc1cccc(NC(=O)C(=O)O)c1`: the growth inhibition in assay [1] is -0.1%; in assay [2] it was 3.75%; in assay [3], -0.95%; in assay [4], -29.4%; in assay [5], -4.7%; in assay [6] it was -0.9%.
Turning to `CCC(COC(=O)CC[C@@H](NC(=O)C(C)NC(=O)C(C)OC1C(O)C(CO)OC(OCc2ccccc2)C1NC(C)=O)C(N)=O)NC1c2ccccc2Nc2cccc([N+](=O)[O-])c21` (stereo not given in full), the growth inhibition was 5.65% in assay [1]; -9.7% in assay [2]; -13.8% in assay [3]; 6.4% in assay [4]; -17.9% in assay [5]; -10.7% in assay [6].
As to `Cc1ccc(C2=NO[C@@H]3C(=O)N(c4ccc(Cc5ccc(N6C(=O)[C@H]7C(c8ccc(C)cc8)=NO[C@H]7C6=O)cc5)cc4)C(=O)[C@H]23)cc1`, the growth inhibition in assay [1] is -0.4%; in assay [2], 30.1%; in assay [3], 29.1%; in assay [4], 32.4%; in assay [5] it was 31.1%; in assay [6], 20.1%.
For the compound `O/N=C1\CCCC\C1=N/O`, the growth inhibition in assay [1] is 6.55%; in assay [2] it was -9.8%; in assay [3], -8.35%; in assay [4], -3.1%; in assay [5], 8.95%; in assay [6], -4.25%.
Consider `CNC(=O)N(C)COC`, for which the growth inhibition was -2.65% in assay [1]; -10.9% in assay [2]; 2.55% in assay [3]; -0.7% in assay [4]; -40.8% in assay [5]; -5.1% in assay [6].
As for `O=c1nnc(O)c2n(O)cccc1-2`, the growth inhibition in assay [1] was -24.2%; in assay [2], -11.8%; in assay [3], 6.55%; in assay [4], -42.5%; in assay [5], -1.75%; in assay [6], 14%.
With `O=C(Nc1cc(Cl)ccc1Cl)c1ccccc1Cl`, the growth inhibition is 2.9% in assay [1]; -6.7% in assay [2]; 14.8% in assay [3]; 8.85% in assay [4]; 19.9% in assay [5]; 20.5% in assay [6].
On to `O=S(=O)(SC(S(=O)(=O)c1ccccc1)S(=O)(=O)c1ccccc1)c1ccccc1`, for which the growth inhibition is 13.2% in assay [1]; 9.35% in assay [2]; 39.4% in assay [3]; 1% in assay [4]; 72.6% (active) in assay [5]; 39.2% in assay [6].
Consider `c1ccc2c(CN3CCCCC3)cccc2c1`, for which the growth inhibition was -6.1% in assay [1]; -19.1% in assay [2]; -4.05% in assay [3]; 5.5% in assay [4]; -15.2% in assay [5]; -13.9% in assay [6].
For the compound `COc1ccc2c(c1)C1(C)CCCC(C)(CO)C1CC2` (stereo not given), the growth inhibition was 37% in assay [1]; -0.3% in assay [2]; 20.2% in assay [3]; 3.95% in assay [4]; 1.4% in assay [5]; -10.8% in assay [6].
As to `C#CCN(CC#C)C(=O)CCCCCCCCC=C`, the growth inhibition in assay [1] was 97% (active); in assay [2] it was 96.5% (active); in assay [3], 97% (active); in assay [4] it was 86% (active); in assay [5], 97.5% (active); in assay [6] it was 97.2% (active).
For `CNC(=O)OCc1c(COC(=O)NC)c(-c2ccc(S(=O)(=O)c3ccccc3)cc2)n(C)c1C`, the growth inhibition in assay [1] is -5.85%; in assay [2], -3.85%; in assay [3], -1.95%; in assay [4], -2.7%; in assay [5], -16.4%; in assay [6], -42.6%.
`COc1cc(C=C(c2ccc(N(C)C)cc2)c2ccc(N(C)C)cc2)c2ccccc2c1OC`: the growth inhibition in assay [1] is 22.9%; in assay [2], 14.5%; in assay [3], 3.15%; in assay [4], 27.3%; in assay [5] it was -12.8%; in assay [6], -42.5%.
For the compound `N#Cc1c(C#N)c(-c2ccco2)n(/N=C/c2ccco2)c1N`, the growth inhibition was 4.55% in assay [1]; 0.6% in assay [2]; -34.5% in assay [3]; -6.75% in assay [4]; -25.8% in assay [5]; -37.4% in assay [6].
Take `Cc1[nH]nc(-c2ccon2)c1N`: the growth inhibition in assay [1] was -4.45%; in assay [2], -3.3%; in assay [3], -27.4%; in assay [4], -20.5%; in assay [5] it was 13.2%; in assay [6], -6.6%.
Turning to `NC(CCC(=O)NC(CSSCCCCS(=O)O)C(=O)NCC(=O)O)C(=O)O` (stereo not given), the growth inhibition in assay [1] was -1.65%; in assay [2], -8.2%; in assay [3], 11.3%; in assay [4], -10.2%; in assay [5] it was 14.2%; in assay [6], 1.4%.
`Cc1noc(NC2=CC(=O)C(=O)c3ccccc32)c1C`: the growth inhibition in assay [1] is 34.8%; in assay [2] it was 8.45%; in assay [3] it was 40.8%; in assay [4], 8%; in assay [5], 28.6%; in assay [6], 42.7%.
As to `CNc1nc(N)nc(N)c1N1CCN(c2ccc(C(=O)O)cc2)CC1`, the growth inhibition is 13.3% in assay [1]; -0.8% in assay [2]; 19.8% in assay [3]; 9.95% in assay [4]; 17.2% in assay [5]; 16.6% in assay [6].
On to `COc1ccc2c(c1OC)C(=O)O[C@@H]2[C@H]1c2c(cc3c(c2OC)OCO3)CCN1C`, for which the growth inhibition in assay [1] is 5.7%; in assay [2], -28.9%; in assay [3], -27.8%; in assay [4] it was 6.75%; in assay [5], -7.35%; in assay [6] it was 11.3%.
Regarding `NS(=O)(=O)c1ccc(NC(NC(=O)C(C(F)(F)F)C(F)(F)F)(C(F)(F)F)C(F)(F)F)cc1`, the growth inhibition in assay [1] is 16.6%; in assay [2], 15.1%; in assay [3], -6.2%; in assay [4], -8.25%; in assay [5] it was 5.15%; in assay [6], -0.8%.
